The list is not random: actives were taken first. Their share in the collection is about 18%.
DT40 TDP1 no CPT: qHTS for Inhibitors of human tyrosyl-DNA phosphodiesterase 1 (TDP1): qHTS in cells in absence of CPT | DT40 Tdp1-/- hTDP1 cells, no CPT, ATP luminescence, 48 h | Potency, µM (doses to about 46.2 µM), inactives show at the top dose activity change, negative = growth inhibition, hits mostly inhibitors | AID 686978, 2013 | hit rate 15% among 420,000; note: potency is the fitted concentration of half-maximal effect; nearly all actives have a fitted effect of over 55% in size
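Growth of hTDP1-complemented DT40 Tdp1-knockout cells is measured by ATP luminescence after at least 48 hr compound exposure at 37 °C, with DMSO substituting for the 20 nM CPT used in the parallel screen.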
LDHA inh: qHTS assay for inhibitors of human lactate dehydrogenase | L-lactate dehydrogenase A chain (Homo sapiens), P00338 | AID 1347041, 2019 | hit rate 0.15% among 480,000 | activity change, % (values are at about 110 or 230 µM) | purified LDHA, NADH/diaphorase-resazurin fluorescence; active compounds read low; in the data active = activity change below about -30%; inconclusive = mostly about -25% to -30%;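 note: plate controls were DMSO wells for no effect and wells without enzyme for full effect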
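Human LDH5 at 2 nM final in Tris HCl pH 7.4 with 0.06 mM NADH and 0.2 mM pyruvate, reacted 5 minutes at room temperature. Remaining NADH coupled via diaphorase/resazurin; resorufin fluorescence read at 0 and 20 minutes, normalized to enzyme-free and DMSO wells.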
IL-1B inflam inh: qHTS for Inhibitors of Inflammasome Signaling: IL-1-beta AlphaLISA Primary Screen; THP-1 LPS/ATP IL-1B secretion, AlphaLISA, 16 h; active compounds read low; activity change, % at 57.5 µM; hit rate 4.7% among 360,000; AID 743279, 2014; in the data active = activity change below about -50%; inconclusive = mostly about -30% to -49%
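Secreted IL-1B measured by AlphaLISA bead assay after 16 h compound exposure of THP-1 cells; compounds (final up to 57.5 uM) added 1 h before LPS (250 ng/mL) and ATP (1.25 mM) stimulation; lower signal means less secretion.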
Gal4-VP16 FLuc: VP16 counterscreen qHTS for inhibitors of ROR gamma transcriptional activity; Drosophila S2 Gal4-VP16 UAS-luciferase, luminescence, 20 h; Potency, µM (top dose mostly 53.6 µM), inactives show top-dose activity, negative = inhibition, most hits filed as inhibitors; hit rate 3.5% among 310,000; AID 2546, 2010;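 note: Gal4-VP16 expression switched on by copper sulfate through the metallothionein promoter; potency is the fitted concentration of half-maximal effect; nearly all actives have a fitted effect of over 50% in size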
RORg inh: qHTS for inhibitors of ROR gamma transcriptional activity; Nuclear receptor ROR-gamma (Mus musculus), P51450; Drosophila S2 Gal4-RORgamma UAS-luciferase reporter, 20 h; Potency, µM (top dose mostly 53.6 µM), without a hit: at the highest dose activity change, negative = inhibition, actives largely listed as inhibitors; AID 2551, 2010; hit rate 5.4% among 310,000; note: potency is the fitted concentration of half-maximal effect; nearly all actives have a fitted effect of over 60% in size
Target sequence (P51450 whole entry, looked up, the tested form may be a part): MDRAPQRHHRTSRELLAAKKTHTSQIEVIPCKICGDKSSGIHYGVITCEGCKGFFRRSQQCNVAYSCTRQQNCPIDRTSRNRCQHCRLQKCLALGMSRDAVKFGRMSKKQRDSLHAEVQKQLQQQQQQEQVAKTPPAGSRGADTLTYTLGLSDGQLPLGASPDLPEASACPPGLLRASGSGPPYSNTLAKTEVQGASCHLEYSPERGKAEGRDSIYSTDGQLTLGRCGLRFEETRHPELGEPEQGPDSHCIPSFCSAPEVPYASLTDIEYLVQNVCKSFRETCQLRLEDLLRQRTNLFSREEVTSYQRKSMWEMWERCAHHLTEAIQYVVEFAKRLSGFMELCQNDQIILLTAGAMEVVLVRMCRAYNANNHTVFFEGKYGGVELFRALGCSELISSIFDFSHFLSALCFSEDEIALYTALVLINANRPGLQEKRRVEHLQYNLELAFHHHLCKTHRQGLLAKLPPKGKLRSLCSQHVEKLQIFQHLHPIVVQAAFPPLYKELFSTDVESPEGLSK
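Drosophila S2 cells stably expressing Gal4-DBD/mouse RORγ fusion under metallothionein promoter plus UAS-luciferase; compound 1 h, then 700 uM CuSO4 induction for 20 h at ambient temperature; inhibition read as reduced luminescence.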
DT40 TDP1 CPT: qHTS for Inhibitors of human tyrosyl-DNA phosphodiesterase 1 (TDP1): qHTS in cells in presence of CPT | hit rate 12% among 420,000 | chicken DT40 Tdp1-/-;hTDP1 cells + 20 nM CPT, ATP luminescence, 48 h | Potency, µM (highest dose often 46.2 µM), for the others: top-dose activity change, negative = growth inhibition, most hits filed as inhibitors; note: potency is the fitted concentration of half-maximal effect; nearly all actives have a fitted effect of over 55% in size
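Cell growth measured by CellTiter-Glo luminescence after a minimum 48 h, 37 C compound exposure with 20 nM CPT in Tdp1-knockout DT40 cells stably expressing hTDP1, seeded 400/well; qHTS titration format.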
Active calls of the source: *; ? = inconclusive; / = no result given; ! = a repeat was not active; [ ] = remark or other dose. Unless noted, calls come from the whole dose curve; as a rule, active = well fitted curve in the direction sought with a large enough effect; inconclusive = small, poorly fitted or top-dose-only effect, or another doubt; inactive = no such curve, though single readings can be large; an effect the other way counts as inactive or inconclusive. Unless noted, % is set by controls: 0 for no effect and ±100 for the full control effect.

SMILES | DT40 TDP1 no CPT | LDHA inh | IL-1B inflam inh | Gal4-VP16 FLuc | RORg inh | DT40 TDP1 CPT
O=C(NCc1ccc(F)cc1)c1cc(C2CCCCN2C(=O)CCCc2ccccc2)on1 (stereo unspecified) | 23µM* | -7 | ? | / | / | ?
COc1ccc(C(O)c2nc(-c3ccc4ccccc4c3)cs2)cc1 (stereo unspecified) | 16µM* | 2 | 15 | / | / | ?
CN(c1ccccc1)S(=O)(=O)c1cccc(NC(=O)CSc2nnc(N)s2)c1 | 8.2µM* | 1 | -3 | ? | ? | 8.2µM*
COc1ccc(C(=O)N2CCN(Cc3nc(N)c4ccccc4n3)CC2)cc1 | / | 6 | / | / | / | /
COCCCN=Cc1c(C)[nH]n(-c2ccc(Br)c(C)c2)c1=O | ? | -2 | 9 | 6.3µM* | 7.1µM* | ?
COc1ccc(C(=O)NCc2ccc(N3CCN(C)CC3)cc2)cc1 | -19% | -4 | -7 | -1% | 16% | -5%
Cn1c(=O)c2c(ncn2CCC(=O)N2CCN(Cc3ccccc3)CC2)n(C)c1=O | / | 0 | / | / | / | /
COc1ccc(NC(=O)Cn2c(=O)oc3cc(S(=O)(=O)N4CCCC4)ccc32)c(OC)c1 | ? | -4 | 11 | 3% | 16% | ?
O=C(Cn1ccc2ccccc21)Nc1ccc2c(c1)OCCO2 | / | -2 | / | / | / | /
Cc1ccc(C)c(N2CCN(CCCNC(=O)Cn3c(-c4cccs4)cc4ccccc43)CC2)c1 | 2.9µM* | -2 | / | / | / | 5.2µM*
CCCn1c(CN2CCN(C(=O)OCC)CC2)nc2cc(NC(C)=O)ccc21 | 16µM* | -3 | -3 | -3% | 14% | ?
O=C(c1cnn2c(C(F)F)cc(-c3ccccc3)nc12)N1CCN2CCCC2C1 (stereo unspecified) | 4% | -2 | -24 | 5% | 17% | -3%
COCCC(C)NC(=O)c1cc(=O)[nH]c2ccccc12 (stereo unspecified) | / | 3 | / | / | / | /
Cc1ccc(S(=O)(=O)Nc2nc3ccccc3nc2Nc2ccc(C)c(F)c2)cc1 | / | -2 | / | / | / | /
COc1ccc(-c2[nH]c(-c3ccc(C)cc3)nc2SCC(=O)NCC2CCCO2)cc1 (stereo unspecified) | ? | -4 | / | / | / | ?
C=CCOc1ccc(/C=C(\C#N)c2nc3cc(C)c(C)cc3[nH]2)cc1OC | / | -1 | / | / | / | /
CCOc1ccccc1C(=O)Nc1ccc(C(F)(F)F)oc1=O | / | 2 | / | / | / | /
Cc1ccc(C2=NCCn3c2c2ccc([N+](=O)[O-])cc2[n+]3[O-])cc1 | 10µM* | 5 | 8 | / | / | 4.1µM*
Cc1ccc(C(=O)NCCc2nc3ccccc3[nH]2)cc1[N+](=O)[O-] | ? | -2 | 1 | -10% | 9% | -3%
COc1cc(OC)c2cc(C(=O)N/N=C/c3ccccc3O)[nH]c2c1 | 4.6µM* | 1 | 68 | 5.6µM* | 6.3µM* | 4.6µM*
COc1cc(C(=O)N2CCN(C(=O)c3ccccc3)CC2)cc(OC)c1OC | 4% | -1 | 4 | -8% | -5% | 2%
Cc1nnc(NC(=O)c2ccc(S(=O)(=O)N3CC(C)OC(C)C3)cc2)o1 (stereo unspecified) | -23% | 3 | 6 | 4µM* | 4.5µM* | -10%
CN1C[C@@H]2C(c3ccccc3)C3(c4ccccc4)CC2(C3)[C@H]1c1ccccc1 (stereo partly specified) | ? | -2 | 3 | 1% | 9% | 26µM*
O=C(c1ccc2ncsc2c1)N(Cc1ccccc1)C1CC1 | / | 1 | / | / | / | /
Cc1ccc2[nH]cc(CCNC(=O)CCc3ccccc3)c2c1 | / | 2 | / | / | / | /
SMILES | DT40 TDP1 no CPT | LDHA inh | IL-1B inflam inh | Gal4-VP16 FLuc | RORg inh | DT40 TDP1 CPT
O=C(CCCCn1c(=O)[nH]c2ccsc2c1=O)N1CCN(c2cccc(C(F)(F)F)c2)CC1 | 9.2µM* | -3 | / | / | / | 12µM*
COc1ccc(NC(=O)Cn2c(=O)n(CCc3ccccc3)c(=O)c3ccccc32)cc1 | ? | -6 | / | / | / | -27%
CCCOc1ccc(/C=N/NC(=O)C2CCCN2S(=O)(=O)c2ccc(Cl)cc2)cc1 (stereo unspecified) | ? | 1 | -4 | ? | 20% | 16µM*
COc1cc2sc(-c3ccc(S(C)(=O)=O)cc3)c(C(=O)NCCCCO)c2cc1OC | -6% | 0 | -12 | / | / | 5%
Cc1ccc(O)c(C(=O)c2cc(C#N)c(=O)n(-c3ccccc3C(F)(F)F)c2)c1 | / | 9 | / | / | / | /
Cc1nnc(CSc2nnc(Nc3ccccc3C)s2)o1 | / | -3 | / | / | / | /
COc1ccccc1NC(=O)COc1nc(C(C)C)c2c(c1C#N)CCCC2 | / | 1 | / | / | / | /
Cc1c(N2C(=O)/C(=C\C3CC=CCC3)SC2=S)c(=O)n(-c2ccccc2)n1C (stereo unspecified) | ? | 1 | -101* | -18%[10 µM] | ? | ?
CCc1ccc2[nH]c(=O)c(CN(CCN(C)C)C(=O)Nc3ccccc3OC)cc2c1 | ? | -5 | ? | 7% | 18% | ?
Cn1c(-c2ccc(N)cc2)nc2ccccc21 | 7% | -9 | -4 | -3% | -38% | 7%
CC1=C(C)/C(=N\OS(=O)(=O)c2ccccc2)C=CC1=O | 0.56µM* | 27 | -121* | 2.5µM* | 2.5µM* | 0.56µM*
COc1ccc(C2NC(=O)NC3=C2CCc2ccccc23)cc1 (stereo unspecified) | ? | 18 | 9 | 0% | 6% | ?
CCSc1nc(N)c2c(n1)NC1=C(C(=O)CC(C)(C)C1)C2c1cccs1 (stereo unspecified) | / | -3 | / | / | / | /
O=C(CSc1nnc(-c2cccc([S+](=O)([O-])NC3CCCC3)c2)n1-c1ccc(F)cc1)Nc1ccc(C(=O)O)cc1 | / | 4 | / | / | / | /
O=C(CSc1ccccc1)NCc1ccc(F)cc1 | -3% | 0 | -12 | -3%[10 µM] | 43% | -1%
Clc1cc(Sc2ccc(Br)cc2)nnc1-c1ccccc1 | 29µM* | -7 | -19 | -8% | 26% | ?
CN(C)N=Nc1nc2c([nH]1)c(=O)n(C)c(=O)n2C | -25% | 2 | -5 | -19% | -17% | -4%
NC(=S)NN=Cc1nccc2c(C(F)(F)C(F)(F)C(F)(F)F)cccc12 | 0.52µM* | 0 | 117 | / | / | 0.016µM*
O=C1CC(C(F)(F)C(F)(F)C(F)(F)F)=Nc2ccccc2N1 | -20% | 6 | -22 | -2% | -8% | -2%
Cc1cc(Br)cn2c(Cc3ccccc3)c(C3CCCCC3)nc12 | 16µM* | 5 | 87 | / | / | 18µM*
CCc1nc(C#N)c(N2CCN(c3cccc(Cl)c3)CC2)o1 | / | 7 | / | / | / | /
